In the library only some 3.3% were active in any assay of this set; here they are far more common.
PLK1 PBD block: inhibitors of human PLK1 polo-box domain binding. actives 2.8% (n = 360,000). Potency, µM, most hits filed as inhibitors. Plk1 PBD binding of FITC phosphopeptide, fluorescence polarization. P53350; note: series mostly up to about 57 µM; nearly all actives have a fitted effect of over 65% in size
Target sequence (P53350 whole entry, looked up, the tested form may be a part): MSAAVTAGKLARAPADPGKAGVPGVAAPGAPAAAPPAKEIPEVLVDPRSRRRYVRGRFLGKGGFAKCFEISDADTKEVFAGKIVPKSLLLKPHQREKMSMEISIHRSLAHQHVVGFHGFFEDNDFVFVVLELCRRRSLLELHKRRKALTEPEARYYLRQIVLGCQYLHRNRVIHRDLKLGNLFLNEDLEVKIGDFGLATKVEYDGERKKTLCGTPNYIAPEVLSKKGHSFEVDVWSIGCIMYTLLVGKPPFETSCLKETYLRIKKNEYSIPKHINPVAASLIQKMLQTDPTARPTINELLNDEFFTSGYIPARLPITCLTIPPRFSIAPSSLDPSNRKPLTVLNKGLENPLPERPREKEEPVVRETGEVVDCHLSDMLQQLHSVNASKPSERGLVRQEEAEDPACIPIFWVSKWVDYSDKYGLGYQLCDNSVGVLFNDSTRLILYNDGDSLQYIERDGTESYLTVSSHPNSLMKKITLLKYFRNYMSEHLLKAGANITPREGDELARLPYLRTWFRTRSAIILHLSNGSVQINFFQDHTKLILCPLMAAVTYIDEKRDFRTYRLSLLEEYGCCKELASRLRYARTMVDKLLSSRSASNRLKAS
PI5P4Ka inh: PI5P4K alpha (human) kinase inhibition. P48426. PI5P4Kalpha enzyme, ADP-Glo luminescence, 60 min; stronger effect = lower value. max response, %. actives 1.2% (n = 330,000). AID 652105; active = max response of -50% or lower; inconclusive = between -30% and -50%; inactive = -30% or higher; note: value at the top dose of about 77 µM
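Controls without substrate or without enzyme flank wells where PI5P4Kalpha converts substrate using 5 microM ATP (final). Incubation lasts 60 minutes at room temperature; ADP formed is read by ADP-Glo luminescence.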
USP2a block: blocks human ubiquitin-specific protease USP2a; actives 0.01% (n = 330,000); Potency, µM (doses to about 38.3 µM), hits mostly inhibitors; USP2 core, Ub-CHOP2 coupled fluorogenic reporter, 485/531
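USP2 core (10nM final) preincubated 30min RT with compound in 20mM Tris-HCl pH 8.0, 2mM CaCl2, 2mM beta-mercaptoethanol, 0.05% CHAPS; 25nM Ub-CHOP2 plus 25nM reporter substrate added, fluorescence (Ex485/Em531) read after 60min.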
WRN helicase inh-1: blocks human WRN helicase | Potency, µM (doses to about 114 µM), most hits filed as inhibitors | Q14191 | actives 0.46% (n = 360,000) | AID 651768 | WRN helicase unwinding, fluorescent forked duplex, kinetic; note: nearly all actives have a fitted effect of over 55% in size
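WRN at 20 nM final was preincubated with compound for 15 min at room temperature; reaction started with 100 nM forked duplex oligonucleotide carrying fluorophore and quencher plus 2 mM ATP (final). Unwinding followed kinetically by red fluorescence (ex 525/em 598 nm).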
USP1 inh: inhibitors of human USP1/UAF1 deubiquitinase; O94782; recombinant USP1/UAF1, Ub-Rhodamine cleavage fluorescence; Potency, µM (highest dose often 57.1 µM), most hits filed as inhibitors; actives 0.23% (n = 390,000); AID 743255; note: nearly all actives have a fitted effect of over 60% in size
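USP1/UAF1 complex at 1 nM was preincubated with compound for 15 min at room temperature, then Ub-Rho substrate (150nM final) was added. Fluorescence (480/540 nm) was read kinetically, 6 reads every 60 seconds.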
WRN helicase inh-2: confirmation of human WRN helicase inhibitors; shares compounds with WRN helicase inh-1; WRN helicase DNA unwinding, fluorescence kinetic; Potency, µM (top dose mostly 57.1 µM), usual class: inhibitors; actives 63% (n = 610); AID 720497; note: nearly all actives have a fitted effect of over 65% in size
TO displacement: DNA binding via thiazole orange displacement | shares compounds with WRN helicase inh-1 | thiazole orange DNA binding displacement, fluorescence | Potency, µM (doses to about 57.1 µM), actives largely listed as inhibitors | actives 10% (n = 610);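 note: drop in dye fluorescence marks compound binding to DNA; nearly all actives have a fitted effect of over 60% in size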
BLM helicase inh: counter-screen for WRN helicase inhibitors: human BLM helicase inhibition | shares compounds with WRN helicase inh-1 | Recombinant BLM helicase DNA unwinding, red fluorescence | Potency, µM (top dose mostly 57.1 µM), actives largely listed as inhibitors | actives 60% (n = 610); note: nearly all actives have a fitted effect of over 60% in size
Of the large screens only hits and unclear results are named; the others gave an inactive call (follow-up assays come after a bar, where shown). Unless noted, calls come from the whole dose curve; as a rule, active = well fitted curve in the direction sought with a large enough effect; inconclusive = small, poorly fitted or top-dose-only effect, or another doubt; inactive = no such curve, though single readings can be large; an effect the other way counts as inactive or inconclusive.

CN(C)CCCNc1nc2cc(-c3ccc4c(ccn4C)c3)sc2c(=O)n1C	WRN helicase inh-1 inconclusive (no result: USP2a block, USP1 inh) | WRN helicase inh-2 24.1µM | TO displacement 24.1µM | BLM helicase inh inactive
CC1=C(C(=O)Nc2ccccc2)C(c2cccc(O)c2)n2nc(-c3ccccc3Cl)nc2N1 (stereo unspecified)	none (no result: PLK1 PBD block, PI5P4Ka inh, USP2a block, WRN helicase inh-1)
CCOc1ccccc1-n1c(=O)c2ccccc2c2ccccc2c1=O	WRN helicase inh-1 inconclusive, USP1 inh inconclusive | WRN helicase inh-2 inactive | TO displacement inactive | BLM helicase inh inactive
CCc1nc(SC)ncc1C(=O)NCc1cccc(Br)c1	none (no result: PLK1 PBD block, PI5P4Ka inh, USP2a block, WRN helicase inh-1)
CCc1ccccc1NC(=O)Cn1c(C(=O)OC)cc2oc(C)cc21	none (no result: PLK1 PBD block, PI5P4Ka inh, USP2a block, WRN helicase inh-1)
CC(C)CC(=O)NCC(c1ccc2c(c1)OCO2)N1CCN(c2ccccc2F)CC1 (stereo unspecified)	none (no result: PLK1 PBD block, PI5P4Ka inh, USP2a block, WRN helicase inh-1)
O=C(CSc1nnc(SCc2ccccc2)s1)N/N=C/C=C/c1ccccc1[N+](=O)[O-]	none
COc1cc(/C=C2\SC(=S)N(NC(=O)c3ccc(O)c(OC)c3)C2=O)ccc1O	PI5P4Ka inh inconclusive, WRN helicase inh-1 39.8µM, USP1 inh inconclusive | WRN helicase inh-2 19.2µM | TO displacement inactive | BLM helicase inh 19.2µM
Cc1ccnc2nc(C(=O)Nc3nc4ccccc4s3)nn12	none
Cc1cccc(N=C2NC(=O)/C(=C/C=C/c3ccco3)S2)c1C	PLK1 PBD block 15µM, PI5P4Ka inh -79.8, USP2a block inconclusive, WRN helicase inh-1 31.6µM | WRN helicase inh-2 15.2µM | TO displacement 27.1µM | BLM helicase inh 8.57µM
CC(C)COC(=O)c1cc(-c2ccc(/C=N/n3cnnc3)o2)ccc1Cl	none
C=CCOC(=O)c1cc(-c2ccc(/C=C3\C(=O)NC(=O)C(C#N)=C3C)o2)ccc1Cl	PLK1 PBD block 5.97µM, WRN helicase inh-1 10.6µM | WRN helicase inh-2 15.2µM | TO displacement inconclusive | BLM helicase inh 6.81µM
COc1ccc(CNC(=O)CCS(=O)(=O)c2cc(Br)cc3c2N(C(=O)C2CC2)CC3)cc1	none (no result: PLK1 PBD block, PI5P4Ka inh, USP2a block, WRN helicase inh-1)
CCOc1cc(/C=C2\C(=O)ON=C2c2ccccc2)cc(Br)c1O	PLK1 PBD block inconclusive, PI5P4Ka inh -78.6, WRN helicase inh-1 inconclusive | WRN helicase inh-2 inconclusive | TO displacement inactive | BLM helicase inh inconclusive
O=C(CSc1nc2ccccc2o1)N/N=C/c1ccc(O)c(O)c1	PI5P4Ka inh -89.3, WRN helicase inh-1 8.91µM | WRN helicase inh-2 2.71µM | TO displacement inconclusive | BLM helicase inh 1.92µM
Cc1ccc(C(=O)C=CC=Cc2ccccc2)cc1	none (no result: USP2a block)
COc1ccc2[nH]c(=O)c(-c3noc(-c4ccccc4)n3)cc2c1	WRN helicase inh-1 inconclusive, USP1 inh inconclusive | WRN helicase inh-2 21.5µM | TO displacement inactive | BLM helicase inh 6.07µM
Cc1cc(NS(=O)(=O)c2ccc(NC(=O)/C=C/c3ccc(Br)cc3)cc2)no1	WRN helicase inh-1 inconclusive | WRN helicase inh-2 inactive | TO displacement inactive | BLM helicase inh inconclusive
CN(C)CCCNc1nc2cc(-c3ccsc3)sc2c(=O)n1C	none (no result: USP2a block, USP1 inh)
CC1CCCN(Cc2c(O)ccc3c2O/C(=C\c2ccco2)C3=O)C1 (stereo unspecified)	PLK1 PBD block inconclusive, PI5P4Ka inh inconclusive, USP2a block inconclusive, WRN helicase inh-1 35.5µM | WRN helicase inh-2 inactive | TO displacement inactive | BLM helicase inh inactive
Cc1ccc2c(c1)c(/C=C/c1cc[n+](C)cc1)c(C)n2C	USP2a block inconclusive, WRN helicase inh-1 39.8µM, USP1 inh 22.4µM | WRN helicase inh-2 21.5µM | TO displacement inactive | BLM helicase inh inactive
CCOc1ccc(-n2c(=O)c3ccccc3c3ccccc3c2=O)cc1	WRN helicase inh-1 inconclusive
CCOc1cc(/C=C2/SC(=S)N(CC3CCCO3)C2=O)ccc1O (stereo unspecified)	WRN helicase inh-1 35.5µM | WRN helicase inh-2 inconclusive | TO displacement inactive | BLM helicase inh 21.5µM

Screening results: PubChem BioAssay, National Center for Advancing Translational Sciences (NCATS)
